VP16 counter – VP16 counterscreen qHTS for inhibitors of ROR gamma transcriptional activity; 3.5% of 310,000 active; Drosophila S2 Gal4-VP16 UAS-luciferase, luminescence, 20 h; Potency, µM (highest dose often 53.6 µM), for inactives: at the top dose activity, negative = inhibition, hits mostly inhibitors; AID 2546, 2010;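 also: Gal4-VP16 expression switched on by copper sulfate through the metallothionein promoter; nearly all actives have a fitted effect of over 50% in size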
KinaseGlo FLuc – Counterscreen for Luciferase (Kinase-Glo TM) Inhibition; Kinase-Glo luciferase, ATP luminescence, 8 min; Potency, µM (highest dose often 38.3 µM), for inactives: at the top dose activity change, negative = inhibition, hits mostly inhibitors; 0.28% of 200,000 active; AID 1379, 2008; also: nearly all actives have a fitted effect of over 60% in size
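Inhibition of Kinase-Glo luciferase light generation was assessed at 10 uM ATP in pH 7.2 imidazole buffer, with luminescence measured after eight minutes at ambient temperature.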
RORg inh – qHTS for inhibitors of ROR gamma transcriptional activity. Drosophila S2 Gal4-RORgamma UAS-luciferase reporter, 20 h. 5.4% of 310,000 active. Potency, µM (titrated, usually from 53.6 µM), for inactives: at the top dose activity change, negative = inhibition, usual class: inhibitors. Nuclear receptor ROR-gamma (Mus musculus), P51450; also: nearly all actives have a fitted effect of over 60% in size
Target sequence (P51450 whole entry, looked up, the tested form may be a part): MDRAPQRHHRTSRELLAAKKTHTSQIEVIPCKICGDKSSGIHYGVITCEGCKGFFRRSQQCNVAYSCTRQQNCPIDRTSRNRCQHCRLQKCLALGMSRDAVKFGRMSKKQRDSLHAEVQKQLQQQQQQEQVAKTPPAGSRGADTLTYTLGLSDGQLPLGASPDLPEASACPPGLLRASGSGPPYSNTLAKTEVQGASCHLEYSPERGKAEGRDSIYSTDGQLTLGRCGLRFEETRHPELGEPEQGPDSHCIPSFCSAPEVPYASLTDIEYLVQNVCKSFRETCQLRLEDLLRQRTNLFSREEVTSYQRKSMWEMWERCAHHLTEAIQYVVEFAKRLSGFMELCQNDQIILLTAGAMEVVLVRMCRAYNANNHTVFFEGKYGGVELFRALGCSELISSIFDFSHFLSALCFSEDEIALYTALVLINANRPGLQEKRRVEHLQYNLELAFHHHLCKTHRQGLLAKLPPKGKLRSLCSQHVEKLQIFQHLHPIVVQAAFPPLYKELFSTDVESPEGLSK
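Luciferase reporter read in Schneider cells carrying Gal4-RORγ (mouse) and UAS-Photinus luciferase; cells given compound 1 h before 700 uM copper sulfate induction, then incubated 20 h at ambient temperature.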
* = called active by the depositor; ? = inconclusive; . = not tested or not shown; [ ] = remark or other dose. Sampled rows, rich in hits. Any-hit rate of the full collection: about 6.2%. Calls follow the shape of the dose curve; as a rule, active = well fitted curve in the direction sought with a large enough effect; inconclusive = small, poorly fitted or top-dose-only effect, or another doubt; inactive = no such curve, though single readings can be large; an effect the other way counts as inactive or inconclusive. % is scaled to controls: 0 for no effect and ±100 for the full control effect; potency is read from the fitted curve at half-maximal effect.

SMILES | VP16 counter | KinaseGlo FLuc | RORg inh
Cc1ccc(C(=O)c2coc3ccc(O)cc23)cc1 | 5% | . | -28%
C=C1C(=O)O[C@@H]2[C@H]1CC[C@H](C)[C@]1(O)CCC(=O)[C@@]21C | ? | . | -43%
Cc1ccc(/C=N/NC(=O)c2nnn(-c3nonc3N)c2CSc2ccccc2)cc1 | -1% | . | -18%
COC1=C(C(=O)c2ccccc2)C(=O)C2(CC=C(C)C)C[C@H](C(=O)OCC(F)(F)F)C(C)(C)[C@@]1(CC=C(C)C)C2=O (tested in a mixture with another compound) | -18% | 3% | 3%
O=S(=O)(Nc1nc2ccccc2nc1Cl)c1ccc(Br)cc1 | -12% | 10% | -7%
N=C1/C(=C\c2coc3ccccc3c2=O)C(=O)N=C2SC=CN12 | -8% | . | 1%
CCn1cc(S(=O)(=O)Nc2ncccn2)cn1 | -3% | . | -17%
O=C(CN1C(=O)C(c2ccccc2)Oc2cccnc21)NCc1ccccc1F (stereo unspecified) | -6% | . | 13%
O=C(Cc1ccccc1)NC(=S)Nc1ccc2oc(-c3ccccc3)nc2c1 | 7.1µM* | 0% | 7.1µM*
O=C1NC[C@H](c2ccccc2)N1 | -3% | 0% | -8%
Cc1ccccc1C(C(=O)NC1CCCCC1)N(C(=O)c1ccccn1)c1cccnc1 (stereo unspecified) | -4% | -2% | -2%
Clc1ccc(OCc2cn3ccccc3n2)c2ncccc12 | ? | -4% | 11µM*
COc1ccc(/C=C2\CCCC(C(=O)C(F)(F)F)=C2O)cc1OC | -6% | 0% | -1%
Cc1occc1-c1n[nH]c(=S)n1CC(C)C | 3% | 0% | 8%
Cc1cccn2c(=O)c3cc(C(=O)NC(C)c4ccccc4)c(=N)n(CCCn4ccnc4)c3nc12 (stereo unspecified) | -9% | . | 1%
CC(=O)NC(=S)Nc1ccc(NC(=S)NC(=O)c2cccs2)cc1 | -6% | . | -2%
CCOC(=O)c1ccc(CN2C(=O)c3ccccc3S2(=O)=O)cc1 | -12% | . | 22%
O=C(NCCSc1ccc(Br)cc1)c1ccccc1 | -2% | 0% | 0%
COc1cc2c(cc1OC)C(c1ccccc1)N(C(=O)CCl)CC2 (stereo unspecified) | ? | -2% | 25µM*
Cc1sc(NC(=O)c2ccccc2)c(C#N)c1-c1ccccc1 | ? | -6% | 44%
COc1ccccc1N1CCN(C(=O)c2cc3c(=O)n(C)c4ccccc4c3n2C)CC1 | 0% | 6% | 12%
COC(=O)NC(c1ccc2ccccc2c1)C(C(C)=O)C(=O)OC (stereo unspecified) | -7%[10 µM] | . | -9%[10 µM]
C/C(Cc1ccccc1)=N\NC(=O)CNC(=O)c1ccc(Cl)cc1 | -9% | . | 3%
NC(=O)N/N=C/c1ccc2cccc(OCc3ccccc3)c2n1 | 2% | . | 12%
CC(=O)Nc1ccc(C(=O)n2cnc3cc(C)c(C)cc32)cc1 | -5% | -6% | 19%
SMILES | VP16 counter | KinaseGlo FLuc | RORg inh
FC(F)(F)c1cccc(NC(=S)NC2CCCC2)c1 | 8.9µM* | -1% | 5µM*
O=S(=O)(NCc1c(Cl)cccc1Oc1ccccc1)c1ccc(F)cc1 | -31% | . | ?
CSCC[C@H](NC(=O)c1ccc(NC[C@@H](N)CS)cc1-c1ccccc1)C(=O)O | -5% | . | -3%
COC(=O)CC1C(=O)NCCN1C(=O)c1sc2ccccc2c1Cl (stereo unspecified) | -2% | . | -26%
CCOC(=O)c1nn(-c2ccccc2)c2nnc(Cc3ccc(Cl)cc3)c(=O)n12 | -12% | -3% | 9%
O=C(O)COc1ccccc1/C=N/NC(=O)c1cccc(S(=O)(=O)N2CCOCC2)c1 | 15% | -1% | -12%
Cc1ccc(C(=O)N2CCn3c(C)ccc3C2C)cc1 (stereo unspecified) | 3%[10 µM] | 0% | -29%
CCOc1ccc(C(=O)NC(=S)Nc2ccccc2OC)cc1[N+](=O)[O-] | ? | 0% | 7.1µM*
CC1=CCCC(C)(C)C1/C=C/C(C)=N/NC(=O)c1ccncc1 (stereo unspecified) | ? | 0% | 2.8µM*
Cc1ccc2sc(NNC(=O)C3COc4ccccc4O3)nc2c1C (stereo unspecified) | 8.9µM* | 1% | 2µM*
CCNC(=S)NNC(=O)c1cc(-c2cc(C)ccc2C)nc2ccccc12 | -22% | 6% | 0.35µM*
Fc1ccc(/C=N/NC2=Nc3cccc4cccc2c34)cc1 | ? | -5% | 1.1µM*
O=C(NC(=S)Nc1ccc(CN2CCOCC2)cc1)c1ccc(-c2ccc(Br)cc2)o1 | -14% | . | -26%
Cn1c(=O)c(/C=C/c2ccc(F)cc2)nc2ccccc21 | -4% | -4% | 13%
Cc1nc(Cl)c(C(=O)NC(=O)NCc2ccccc2)c(C)c1Cl | 2% | 1% | 27%
CCOc1ccc(-c2nnc(NC(=O)Cc3cc(OC)c(OC)c(OC)c3)o2)cc1 | ? | . | 11µM*
COc1cccc(-c2c(C(=O)N/N=C/c3cccnc3)nnn2-c2nonc2N)c1 | 3% | . | 17%
CC(C)N(CCc1ccncc1)C(=S)Nc1ccc(F)c(Cl)c1 | -2% | . | -39%
FC(F)(F)c1ccccc1NC(=S)NN=C1CCCCCC1 | ? | 2% | 4.5µM*
NC(=S)N=Nc1c(O)[nH]c2cc(F)c(F)cc12 | 5µM* | 1% | 3.2µM*
CCCOc1ccc(C(=O)c2nc3c(n2O)CCCCC3)cc1 | 20µM* | -2% | 14%
COC(=O)N/N=C/c1cn(Cc2ccccc2F)c2ccccc12 | -2% | . | 29%
O=C(NC1CCCc2ccccc21)C1CCC(CNc2c(N3CCOCC3)c(=O)c2=O)CC1 (stereo unspecified) | 0% | 1% | -14%
Cc1nnc(NC(=O)c2ccc3ccccc3c2)o1 | 0.32µM* | -4% | 0.11µM*
CC(C(=O)NN)c1ccc([N+](=O)[O-])cc1 (stereo unspecified) | -11% | -2% | -17%
SMILES | VP16 counter | KinaseGlo FLuc | RORg inh
S=c1[nH]nc(-c2ccccn2)n1/N=C/c1ccc(Br)s1 | 7.9µM* | 1% | 7.1µM*
CCOc1cccc(-c2c(C(=O)N/N=C/c3c(F)cccc3Cl)nnn2-c2nonc2N)c1 | -4% | . | -2%
C[C@@]12C(=O)OC(=O)[C@@]1(C)[C@@H]1CC[C@@H]2O1 | 9% | 0% | 30%
Cc1ccc(NC(=O)CSCC(=O)NCCc2ccccn2)c(C)c1 | 3% | 5% | 9%
CCCc1[nH][nH]c(=O)c1C(c1ccc(Br)cc1)C(C#N)C#N (stereo unspecified) | ? | 7% | -72%
O=[N+]([O-])c1cccc(NC(=S)N2CCCC2)c1 | 5% | . | -3%
COCCN(CCOC)C(=O)c1ccc(SCc2ccc(C)cc2)c([N+](=O)[O-])c1 | -5% | 3% | 32%
CCc1ccc(S(=O)(=O)Nc2cc3c(cc2C)n(C)c(=O)n3C)cc1 | 7.1µM* | . | ?
CSc1cccc(NC(=S)N(CCCN2CCC(C)CC2)Cc2cccs2)c1 | 8%[10 µM] | 2% | 13µM*
CCn1cc(C(=O)O)c(=O)c2cc(F)c(N3CCN(C(=S)NC(=O)c4ccc(Br)cc4)CC3)cc21 | -3% | -2% | 0.63µM*
Cc1ccc(C(=O)Nc2nnc(NC(=S)Nc3ccccc3)s2)cc1 | 1.1µM* | . | 0.28µM*
COC(=O)c1ccc2c(=O)n(Cc3ccc4c(c3)OCO4)c(SCC(=O)N3CCCC3)nc2c1 | 4% | . | 27%
Cc1cc(Br)ccc1NC(=S)N1CCOCC1 | 1% | . | 13µM*
CCCCc1ccc(NC(=O)C(=O)NCCN2CCN(Cc3ccc([N+](=O)[O-])cc3)CC2)cc1 | -28% | -1% | ?
COc1ccc(C(=O)CSc2nc(C(C)(C)C)nc3ccccc23)cc1 | -7% | -3% | 7%
O=C(CCCc1nc2ccccc2s1)NCc1cccnc1 | 1% | -1% | 12%
CCOc1ccc(-c2nnc(NC(=O)Cc3ccc(OC)cc3)o2)cc1 | 4.5µM* | . | 1.8µM*

Assay outcomes from PubChem.
